SMILES strings stand for the structures. Unmarked numbers belong to inactive results. For some assays here: Potency and affinity values are given separately. Calls of active or inactive are those of the source. Unless noted, the rule behind the calls is not given here.

Experiment [1] can be described thus: antimalarial activity against Dd2 strain (AID 2302;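 active = growth inhibition above 50% at the single 2 µM test dose, taken to imply half-maximal potency below 2 µM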;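 note: 0% = DMSO untreated growth and 100% = chloroquine plus artemisinin killed control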). The settings on record: P. falciparum Dd2 in RBCs, LDH growth readout, 72 h; at 2 µM; hits give high values.
Experiment [2] can be described thus: human hepatoma cell viability loss – ATP luminescence, cytotoxicity control for P. falciparum antimalarial project, primary screen (AID 2303;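 active = inhibition above 50%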;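 note: 0% = DMSO wells and 100% = digitonin-killed cells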). To be noted: HepG2 viability, 24-48 h, at 10 µM, hits give high values.
In experiment [3] the target is L-lactate dehydrogenase (Plasmodium falciparum (isolate CDC / Honduras)) (UniProt Q27743). Put plainly: PfLDH activity inhibition – cell lysate, 3D7 strain, counter-screen for P. falciparum growth inhibition project (AID 2304).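 Note: 0% = vehicle and 100% = reference inhibitor.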 To be noted: P. falciparum 3D7 crude extract, LDH APAD/NBT absorbance; at 2 µM; hits give high values.
Chain of L-lactate dehydrogenase (Plasmodium falciparum (isolate CDC / Honduras)) (Q27743 whole entry, looked up): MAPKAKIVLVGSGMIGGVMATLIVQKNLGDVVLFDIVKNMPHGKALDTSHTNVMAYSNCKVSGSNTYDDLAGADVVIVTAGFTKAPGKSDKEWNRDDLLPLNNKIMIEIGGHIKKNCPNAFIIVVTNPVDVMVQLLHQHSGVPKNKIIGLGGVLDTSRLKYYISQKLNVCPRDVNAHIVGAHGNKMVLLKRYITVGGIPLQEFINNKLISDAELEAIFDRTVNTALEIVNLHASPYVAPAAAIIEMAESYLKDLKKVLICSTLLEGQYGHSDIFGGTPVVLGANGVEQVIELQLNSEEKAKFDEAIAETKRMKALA
Experiment [4] can be described thus: inhibition of 3D7 malaria parasite growth – strain 3D7 (AID 2306).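 Note: 0% = DMSO wells and 100% = chloroquine plus artemisinin control wells.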 The settings on record: P. falciparum 3D7 erythrocytic growth, LDH absorbance, 72 h; at 2 µM; hits give high values.
The target of experiment [5] is Calcium-dependent protein kinase 1 (Plasmodium falciparum (isolate 3D7)) (UniProt P62344). As to the kind of experiment: PfCDPK1 kinase inhibitors, biochemical, TCAMS library (AID 1159585; cut-off not given, nearly all actives have IC50 up to about 0.98 µM;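 note: inhibitors leave more ATP so luminescence rises with inhibition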). The settings on record: recombinant PfCDPK1, Kinase-Glo ATP depletion luminescence. A general note: Kinase-Glo reads ATP consumption through a luciferase reaction.
Chain of Calcium-dependent protein kinase 1 (Plasmodium falciparum (isolate 3D7)) (P62344 whole entry, looked up): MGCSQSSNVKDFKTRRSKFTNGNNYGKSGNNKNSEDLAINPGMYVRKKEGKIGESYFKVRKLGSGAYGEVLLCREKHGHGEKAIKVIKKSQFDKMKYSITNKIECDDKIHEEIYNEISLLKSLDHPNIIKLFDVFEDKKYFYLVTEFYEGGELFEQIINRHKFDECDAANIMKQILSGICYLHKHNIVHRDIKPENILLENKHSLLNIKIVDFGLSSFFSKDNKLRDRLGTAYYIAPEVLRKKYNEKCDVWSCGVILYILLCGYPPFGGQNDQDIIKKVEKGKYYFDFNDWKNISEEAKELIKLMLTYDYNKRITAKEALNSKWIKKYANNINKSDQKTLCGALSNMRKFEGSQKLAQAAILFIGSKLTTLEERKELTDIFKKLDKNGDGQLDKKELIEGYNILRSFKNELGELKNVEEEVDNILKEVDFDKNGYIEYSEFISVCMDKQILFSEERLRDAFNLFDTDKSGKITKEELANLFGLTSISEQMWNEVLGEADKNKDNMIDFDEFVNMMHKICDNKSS
For experiment [6], the target named is Plasmodium falciparum protein kinase 6 (PK6, PF3D7_1337100) (UniProt Q8IDW1). As to the kind of experiment: PfPK6 kinase inhibitors, biochemical, TCAMS library (AID 1159586). To be noted: recombinant PfPK6, Kinase-Glo ATP depletion luminescence.
Chain of Plasmodium falciparum protein kinase 6 (PK6, PF3D7_1337100) (Q8IDW1 1-305): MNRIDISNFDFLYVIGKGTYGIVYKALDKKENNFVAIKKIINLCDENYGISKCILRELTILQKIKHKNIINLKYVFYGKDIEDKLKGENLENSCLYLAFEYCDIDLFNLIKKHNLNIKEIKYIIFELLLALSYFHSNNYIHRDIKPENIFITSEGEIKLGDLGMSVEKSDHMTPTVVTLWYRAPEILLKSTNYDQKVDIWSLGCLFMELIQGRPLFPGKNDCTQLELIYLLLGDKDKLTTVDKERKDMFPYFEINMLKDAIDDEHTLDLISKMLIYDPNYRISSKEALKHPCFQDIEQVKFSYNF
In experiment [7] the target is Protein kinase 7 (PK7), Plasmodium falciparum 3D7 (PF3D7_0213400) (UniProt Q7YTF7). As to the kind of experiment: inhibition of Plasmodium PK7 catalytic activity – biochemical, TCAMS antimalarial set, Kinase-Glo luminescence (AID 1159587). To be noted: recombinant PfPK7, Kinase-Glo ATP depletion luminescence.
Chain of Protein kinase 7 (PK7), Plasmodium falciparum 3D7 (PF3D7_0213400) (Q7YTF7 1-343): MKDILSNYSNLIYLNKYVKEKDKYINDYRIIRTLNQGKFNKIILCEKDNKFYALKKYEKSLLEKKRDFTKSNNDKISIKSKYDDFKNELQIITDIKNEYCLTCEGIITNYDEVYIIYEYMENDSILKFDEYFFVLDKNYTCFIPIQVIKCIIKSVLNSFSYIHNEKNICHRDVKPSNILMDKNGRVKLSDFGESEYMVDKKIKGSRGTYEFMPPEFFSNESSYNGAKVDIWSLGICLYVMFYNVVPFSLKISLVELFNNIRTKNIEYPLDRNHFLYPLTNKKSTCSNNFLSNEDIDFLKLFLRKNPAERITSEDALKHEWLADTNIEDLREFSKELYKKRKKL
In experiment [8] the target is Calcium-dependent protein kinase 4 (Plasmodium falciparum (isolate 3D7)) (UniProt Q8IBS5). Put plainly: PfCDPK4 kinase inhibitors, biochemical, TCAMS library (AID 1159588; cut-off not given, nearly all actives have IC50 up to about 0.91 µM). The settings on record: recombinant PfCDPK4, Kinase-Glo ATP depletion luminescence.
Chain of Calcium-dependent protein kinase 4 (Plasmodium falciparum (isolate 3D7)) (Q8IBS5 whole entry, looked up): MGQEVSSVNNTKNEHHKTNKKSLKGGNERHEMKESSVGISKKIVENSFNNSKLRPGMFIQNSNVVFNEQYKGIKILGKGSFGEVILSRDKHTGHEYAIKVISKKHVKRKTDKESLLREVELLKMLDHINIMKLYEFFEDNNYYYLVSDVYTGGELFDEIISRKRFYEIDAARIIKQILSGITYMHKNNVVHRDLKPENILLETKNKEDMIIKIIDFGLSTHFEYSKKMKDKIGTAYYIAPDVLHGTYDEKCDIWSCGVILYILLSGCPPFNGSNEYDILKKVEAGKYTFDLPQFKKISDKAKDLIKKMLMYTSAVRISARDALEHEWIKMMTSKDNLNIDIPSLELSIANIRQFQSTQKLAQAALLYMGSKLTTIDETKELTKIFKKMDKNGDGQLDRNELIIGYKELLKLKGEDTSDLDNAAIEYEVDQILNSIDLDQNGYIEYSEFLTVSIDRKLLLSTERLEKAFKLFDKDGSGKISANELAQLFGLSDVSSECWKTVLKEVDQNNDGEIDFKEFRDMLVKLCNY

Take `CCOc1ccc2c(NN=Cc3ccccn3)cc(C)nc2c1`: the growth inhibition was 1% in experiment [1] and 98% (active) in experiment [4]. The results for the inhibition in experiment [2] and in experiment [3] were 19% and -3%, respectively. Also, the result in experiment [5], in experiment [6], in experiment [7] and in experiment [8] was inactive.

In the case of `CCCc1ccc(S(=O)(=O)NC2CCN(c3ccnc(Nc4ccc(F)cc4)n3)C2)cc1` (configuration not stated), the growth inhibition in experiment [1] was 56% (active); in experiment [4], 95% (active). Also, the values for the inhibition in experiment [2] and in experiment [3] were 40% and -6%, respectively. Besides, the result in experiment [5], in experiment [6], in experiment [7] and in experiment [8] was inactive.

As to `COc1ccc2ccccc2c1C=NNc1cc(C)nc2cc(C(F)(F)F)ccc12`, the growth inhibition is 4% in experiment [1] and 92% (active) in experiment [4]. The figures for the inhibition in experiment [2] and in experiment [3] were 1% and 0%, respectively. Besides, the outcome in experiment [5], in experiment [6], in experiment [7] and in experiment [8] was inactive.

As for `O=[N+]([O-])c1ccc(C(O)P(=O)(c2ccccc2)c2ccccc2)cc1` (configuration not stated), the growth inhibition was 1% in experiment [1] and 98% (active) in experiment [4]. The inhibition – broadly, the drop in the measured response relative to a control, in per cent – in experiment [2] was 1%; in experiment [3] it was 0%. Besides, the outcome in experiment [5], in experiment [6], in experiment [7] and in experiment [8] was inactive.

`CC(=O)Nc1ccc(C2NC(=O)NC(c3ccccc3)=C2c2nc3ccccc3s2)cc1` (configuration not stated): the growth inhibition in experiment [1] is 96% (active); in experiment [4] it was 93% (active). The inhibition in experiment [2] was -3%; in experiment [3] it was 3%. Besides, the result in experiment [5], in experiment [6], in experiment [7] and in experiment [8] was inactive.

As for `Nc1ncnc2cc(-c3cccc(NC(=O)Nc4ccccc4)c3)sc12`, the growth inhibition in experiment [1] is 33%; in experiment [4], 94% (active). For the same molecule, the inhibition in experiment [2] was 4%; in experiment [3], 9%. Further, the outcome in experiment [5], in experiment [6], in experiment [7] and in experiment [8] was inactive.

Regarding `CC(C)c1cccc(C(NC(=O)[C@H]2Cc3ccccc3CN2C(=O)c2cccc(N3CCOCC3)c2)C2CCCC2)c1` (some centres not stated), the growth inhibition in experiment [1] is 96% (active); in experiment [4], 94% (active). The inhibition was 3% in experiment [2] and 1% in experiment [3]. In addition, the result in experiment [5], in experiment [6], in experiment [7] and in experiment [8] was inactive.

`NOCCCCOc1ccccc1`: the figures for the growth inhibition in experiment [1] and in experiment [4] were 2% and 99% (active), respectively. Besides, the figures for the inhibition in experiment [2] and in experiment [3] were 12% and -4%, respectively. In addition, the outcome in experiment [5], in experiment [6], in experiment [7] and in experiment [8] was inactive.

For the molecule `Cc1[nH]c(C)c(-c2ccc(-c3ccc(OC(F)(F)F)cc3)cc2)c(=O)c1Br`, the growth inhibition in experiment [1] was 97% (active); in experiment [4], 96% (active). The inhibition in experiment [2] is 33%; in experiment [3], -3%. The outcome in experiment [5], in experiment [6], in experiment [7] and in experiment [8] was inactive.

With `O=C(/C=C/c1ccc(Cl)c(Cl)c1)NCCCCCCN1CCN(C(=O)Nc2cc(Cl)nc(Cl)c2)CC1`, the growth inhibition is 0% in experiment [1] and 102% (active) in experiment [4]. In addition, the values for the inhibition in experiment [2] and in experiment [3] were 15% and -2%, respectively. The outcome in experiment [5], in experiment [6], in experiment [7] and in experiment [8] was inactive.

As to `O=C(NCCc1ccc(Cl)c(Cl)c1)[C@@H]1CCCN1C(=O)c1ccc(O)c(-c2ccc(Cl)c(Cl)c2)c1`, the growth inhibition in experiment [1] and in experiment [4] was 99% (active) in each case. The inhibition in experiment [2] and in experiment [3] was -2% each time. In addition, the result in experiment [5], in experiment [6], in experiment [7] and in experiment [8] was inactive.

`CC1CCN(c2nc(C(=O)NCCc3ccc(Cl)c(Cl)c3)c(C(C)C)s2)CC1`: the growth inhibition in experiment [1] was 38%; in experiment [4] it was 88% (active). Further, the inhibition is -3% in experiment [2] and 3% in experiment [3]. The result in experiment [5], in experiment [6], in experiment [7] and in experiment [8] was inactive.

For `COc1ccc(CCCc2nc(N)nc(N)c2-c2ccc(Cl)cc2)cc1`, the growth inhibition was 0% in experiment [1] and 94% (active) in experiment [4]. The inhibition in experiment [2] was 65% (active); in experiment [3], 2%. Further, the result in experiment [5], in experiment [6], in experiment [7] and in experiment [8] was inactive.

Consider `CC(CCc1ccc(OCc2ccccc2)cc1)NCC(O)c1ccccc1` (configuration not stated), for which the growth inhibition in experiment [1] was 72% (active); in experiment [4], 86% (active). Besides, the inhibition in experiment [2] is 9%; in experiment [3], -1%. For the same molecule, the outcome in experiment [5], in experiment [6], in experiment [7] and in experiment [8] was inactive.

As to `COCCC[C@H]1C(=O)O[C@H]2CCC[C@@H]21`, the growth inhibition in experiment [1] is 85% (active); in experiment [4] it was 93% (active). The inhibition was -9% in experiment [2] and -4% in experiment [3]. Also, the outcome in experiment [5], in experiment [6], in experiment [7] and in experiment [8] was inactive.

Regarding `CCCCCn1c(Sc2ccc(C#N)c([N+](=O)[O-])c2)nnc1-c1ccc(Cl)cc1`, the growth inhibition in experiment [1] was 29%; in experiment [4], 88% (active). Further, the results for the inhibition in experiment [2] and in experiment [3] were 18% and 3%, respectively. The result in experiment [5], in experiment [6], in experiment [7] and in experiment [8] was inactive.

Regarding `Cc1cccc2[nH]c(-c3cccc(-c4cccc(NC(=O)CC5NC(=O)c6ccccc65)c4)c3)nc12` (configuration not stated), the figures for the growth inhibition in experiment [1] and in experiment [4] were 49% and 92% (active), respectively. Moreover, the inhibition in experiment [2] was 8%; in experiment [3] it was -1%. Also, the result in experiment [5], in experiment [6], in experiment [7] and in experiment [8] was inactive.

In the case of `NC(=O)c1sc(-n2cnc3ccc(OCC4CCNCC4)cc32)cc1OCc1ccccc1C(F)(F)F`, the growth inhibition in experiment [1] was 62% (active); in experiment [4] it was 101% (active). Moreover, the inhibition in experiment [2] is 18%; in experiment [3], -6%. The result in experiment [5], in experiment [6], in experiment [7] and in experiment [8] was inactive.

For `COc1cccc(CNC(=O)c2cccc(-c3ccc(CN4CCC(N5CCCC5)CC4)cc3)n2)c1`, the growth inhibition in experiment [1] was 76% (active); in experiment [4] it was 101% (active). For the same molecule, the inhibition was 16% in experiment [2] and 1% in experiment [3]. Besides, the result in experiment [5], in experiment [6], in experiment [7] and in experiment [8] was inactive.

Values taken from PubChem BioAssay.
